Results on 28 compounds are retold here after PubChem BioAssay (Tox21).

A short description of assay [1]: A CellTox Green Cytotoxicity Assay to monitor cytotoxicity in HepG2 cells - 8 hour (AID 1224890). Also: nearly all actives have a fitted effect of over 45% in size. The essentials: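 Real-time, homogeneous cytotoxicity readout: dead-cell DNA staining by CellTox Green in HepG2 monolayers, fluorescence measured at timed intervals up to 40 h of continuous compound exposure.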
Assay [2] is described as follows: qHTS assay to identify small molecule antagonists of the androgen receptor (AR) signaling pathway using the MDA cell line in the presence of 0.5 nM R1881 - cell viability counter screen (AID 1259242). Also: nearly all actives have a fitted effect of over 45% in size. In short, it runs like this: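 Cytotoxicity toward MDA-kb2 cells is measured by CellTiter-Fluor live-cell protease fluorescence after 16 hr compound exposure at 37C in the presence of 0.5 nM R1881 stimulator.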

Assay [3] can be described thus: qHTS assay to identify small molecule HDAC inhibitors (AID 1259364). Also: top concentration of the series differs between compounds; nearly all actives have a fitted effect of over 45% in size. In short, it runs like this:
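Homogeneous cell-based luminescent assay of endogenous class I/II HDAC activity; HCT-116 cells, 2 h compound exposure, 30 min HDAC-Glo development at RT.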
(In general: qHTS replaces the single test concentration by a dilution series.)

Assay [4] in a line: qHTS assay to identify small molecule HDAC inhibitors - cell viability counter screen (AID 1259365). Also: series mostly up to about 92 µM; nearly all actives have a fitted effect of over 50% in size. In short, it runs like this: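 Counter screen in wild-type HCT-116 cells: compounds dissolved in DMSO are pin-transferred onto overnight-plated cells and left 2hr at 37C. ATP-based CellTiter-Glo luminescence then measures viable cells.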
The nature of assay [5]: qHTS assay to identify small molecule agonists of the sonic hedgehog signaling (Shh) pathway - cell viability counter screen (AID 1259366). Also: nearly all actives have a fitted effect of over 50% in size. Also: potency is read from the fitted curve at half-maximal effect. The essentials:
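Cells are plated at 2,000 per well and left 4hr at 37C, 5% CO2 before compound addition. After 23hr of treatment, CellTiter-Fluor reagent is added for 1hr at 37C and fluorescence is measured.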

A short description of assay [6]: qHTS assay to identify small molecule antagonists of the sonic hedgehog signaling (Shh) pathway - cell viability counter screen (AID 1259367). Also: nearly all actives have a fitted effect of over 55% in size. Also: potency is read from the fitted curve at half-maximal effect. In short, it runs like this: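 Cells: 3T3 Gli1-Luc, 2,000/well, 4 hr pre-incubation. Compounds in DMSO, then conditioned medium. Incubation 24 hr, 37C, 5% CO2. CellTiter-Fluor at 23 hr, 1 hr, fluorescence.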
Assay [7] deals with Estrogen receptor (Homo sapiens) (UniProt P03372). Put plainly: qHTS assay to identify small molecule antagonists of the estrogen receptor alpha (ER-alpha) signaling pathway using the BG1 cell line in the presence of 0.1 nM 17-beta-estradiol (AID 1259244). Also: nearly all actives have a fitted effect of over 50% in size. The essentials: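 After 5 days in hormone-depleted medium (charcoal-stripped serum, no phenol red), VM7Luc4E2 cells were seeded, incubated 24 h, then co-treated with compound and 0.1 nM (final) estradiol for 22 h before luminescence detection.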

A short description of assay [8]: qHTS assay to identify small molecule phospholipidosis (PLD) inducers (AID 1259344; active = well fitted curve in the direction sought with a large enough effect; an effect the other way counts as inactive or inconclusive). In short, it runs like this:
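Phospholipidosis is scored by imaging LipidTOX-stained pits in HepG2 cells exposed to compound for 24 h at 37 C; pit counts and integrated intensities per well and per cell serve as outputs.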

Assay [9] in a line: qHTS assay to identify small molecule antagonists of the estrogen receptor alpha (ER-alpha) signaling pathway using the BG1 cell line in the presence of 0.1 nM 17-beta-estradiol - cell viability counter screen (AID 1259241). Also: nearly all actives have a fitted effect of over 40% in size. The essentials: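 Cells were plated and left 24 hr, compounds in DMSO were pinned in, 17beta-estradiol was added to 0.1 nM final, and after 22 hr CellTiter-Fluor reagent was added for 30 min before fluorescence was read.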

Assay [10] has as its target Androgen receptor (Homo sapiens) (UniProt P10275). Put plainly: qHTS assay to identify small molecule antagonists of the androgen receptor (AR) signaling pathway using the MDA cell line in the presence of 0.5 nM R1881 (AID 1259243). Also: nearly all actives have a fitted effect of over 50% in size. In short, it runs like this:
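Steps: seed MDA-kb2 cells, incubate 5 hr at 37C; pin-transfer compounds in DMSO; add R1881 to 0.5 nM final; incubate 16 hr; add ONE-Glo, wait 30 min at room temperature; read luminescence.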

Unmarked numbers belong to inactive results. Results filed as inconclusive are left out. Active and inactive are the calls of the source. Unless noted, calls follow the shape of the dose curve; as a rule, active = well fitted curve in the direction sought with a large enough effect in the repeat runs; inconclusive = weak or mixed curves; inactive = no such curve, though single readings can be large; an effect the other way counts as inactive or inconclusive.
% is scaled to controls: 0 for no effect and ±100 for the full control effect.

Estrogen receptor (Homo sapiens), sequence (P03372 whole entry, looked up): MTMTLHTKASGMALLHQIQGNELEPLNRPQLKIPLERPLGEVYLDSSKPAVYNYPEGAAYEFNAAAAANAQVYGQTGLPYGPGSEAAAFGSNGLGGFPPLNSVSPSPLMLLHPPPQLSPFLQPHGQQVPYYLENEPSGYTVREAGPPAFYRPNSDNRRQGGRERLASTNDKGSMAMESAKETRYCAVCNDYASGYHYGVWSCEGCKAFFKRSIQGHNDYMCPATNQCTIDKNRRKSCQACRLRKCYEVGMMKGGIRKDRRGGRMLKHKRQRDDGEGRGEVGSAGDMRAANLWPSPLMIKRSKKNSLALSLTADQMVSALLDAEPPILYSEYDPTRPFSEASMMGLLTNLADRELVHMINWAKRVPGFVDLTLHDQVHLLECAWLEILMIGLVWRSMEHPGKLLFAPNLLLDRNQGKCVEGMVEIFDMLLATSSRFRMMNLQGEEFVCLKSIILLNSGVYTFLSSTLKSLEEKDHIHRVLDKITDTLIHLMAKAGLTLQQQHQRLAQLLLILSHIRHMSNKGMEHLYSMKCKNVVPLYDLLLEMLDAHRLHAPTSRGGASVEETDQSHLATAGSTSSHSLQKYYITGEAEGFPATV
Androgen receptor (Homo sapiens), sequence (P10275 whole entry, looked up): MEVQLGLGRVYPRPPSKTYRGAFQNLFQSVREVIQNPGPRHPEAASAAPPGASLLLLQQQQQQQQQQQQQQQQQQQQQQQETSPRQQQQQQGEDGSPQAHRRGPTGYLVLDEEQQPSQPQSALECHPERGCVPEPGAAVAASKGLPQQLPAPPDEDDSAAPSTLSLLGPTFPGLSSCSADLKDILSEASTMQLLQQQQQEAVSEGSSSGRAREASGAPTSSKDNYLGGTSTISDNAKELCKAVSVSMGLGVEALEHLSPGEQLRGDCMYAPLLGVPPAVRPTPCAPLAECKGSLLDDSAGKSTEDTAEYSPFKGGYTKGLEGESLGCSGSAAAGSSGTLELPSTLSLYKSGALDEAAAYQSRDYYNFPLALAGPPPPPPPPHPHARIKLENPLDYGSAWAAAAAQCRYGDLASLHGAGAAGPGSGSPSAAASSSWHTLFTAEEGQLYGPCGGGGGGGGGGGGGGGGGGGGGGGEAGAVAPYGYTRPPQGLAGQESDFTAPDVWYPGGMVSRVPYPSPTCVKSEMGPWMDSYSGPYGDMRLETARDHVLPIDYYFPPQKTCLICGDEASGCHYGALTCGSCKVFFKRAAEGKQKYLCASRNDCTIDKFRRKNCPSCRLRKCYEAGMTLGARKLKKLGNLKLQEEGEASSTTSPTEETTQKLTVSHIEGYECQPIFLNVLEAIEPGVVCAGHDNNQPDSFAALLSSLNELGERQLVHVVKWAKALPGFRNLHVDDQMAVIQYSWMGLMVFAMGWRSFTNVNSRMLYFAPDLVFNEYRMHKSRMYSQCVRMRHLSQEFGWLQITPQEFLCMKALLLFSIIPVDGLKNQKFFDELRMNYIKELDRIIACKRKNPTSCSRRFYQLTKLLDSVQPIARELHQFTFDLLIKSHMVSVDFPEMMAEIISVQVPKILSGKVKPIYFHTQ

For the compound `O=S(=O)(O)CCN1CCN(CCO)CC1`, the compound was called inactive in assay [1], in assay [2] and in [4]. Also, the Potency result in assay [3], in assay [5] and in assay [6] was “inactive” each time.

In the case of `CC(=O)Nc1ccc(S(=O)(=O)Cl)cc1`, the call in assay [1], in [2] and in assay [4] was inactive. The Potency result in [3] and in assay [5] was “inactive” throughout.

Take `COc1cc2c(cc1OC)[C@@H]1CC(=O)[C@@H](CC(C)C)CN1CC2`: the call in assay [1], in [2], in [8] and in assay [4] was inactive. Moreover, the Potency result in [7], in assay [3], in assay [5] and in assay [6] was “inactive” in each case.

For the compound `C[C@@H]1O[C@@H](O[C@@H]2[C@@H](O)[C@H](OCCc3ccc(O)c(O)c3)O[C@H](CO[C@@H]3O[C@H](CO)[C@@H](O)[C@H](O)[C@H]3O)[C@H]2OC(=O)/C=C/c2ccc(O)c(O)c2)[C@H](O)[C@H](O)[C@H]1O`, the call in assay [1], in assay [2] and in [4] was inactive. The Potency entry in [3] is “inactive”.

Consider `O=C(O)Cc1ccc(Cl)cc1Cl`, for which the Potency entry in assay [9], in [10], in assay [7], in assay [3], in [5] and in assay [6] was “inactive” throughout. Moreover, the outcome in assay [2] and in [4] was inactive.

`CCCCCCCCCCCCCC`: the compound was called inactive in assay [1], in [2] and in assay [4]. In addition, the Potency entry in assay [3], in [5] and in assay [6] was “inactive” throughout.

As to `Cc1nc2n(c(=O)c1CCN1CCC(c3noc4cc(F)ccc34)CC1)CCC[C@H]2O`, the cytotoxicity increase in assay [1] was -0.979% [at 15.8 µM]. Moreover, the values for the viability change, negative = cytotoxic in assay [2], in assay [5] and in [6] were 9.15% [at 19 µM], -0.31% [at 19 µM] and -0.26% [at 19 µM], respectively. Besides, the activity change, negative = inhibition in [7] is 1.12% [at 19 µM]; in assay [3], -1.31% [at 19 µM]. Besides, the compound was called inactive in assay [8]. The activity change, negative = cytotoxicity in [4] was -0.155% [at 19 µM].

Turning to `CCOC(=O)CC(=O)c1ccccc1`, the compound was classed as inactive in assay [1], in [2] and in [4]. Besides, the Potency entry in assay [7] and in assay [5] was “inactive” each time.

As to `CC1=CCC(C(C)C)=CC1`, the compound was classed as inactive in [1], in assay [2] and in [4]. The Potency result in [7], in assay [3], in [5] and in [6] was “inactive” in each case.

As to `CCCCCCN`, the outcome in assay [1], in assay [2] and in assay [4] was inactive. For the same compound, the Potency result in assay [7], in assay [3], in assay [5] and in [6] was “inactive” throughout.

`NCCN1CCOCC1`: the outcome in assay [1], in assay [2] and in assay [4] was inactive. The Potency result in [5] and in [6] was “inactive” throughout.

Turning to `Cc1ccccc1N=O`, the compound was called inactive in assay [1], in assay [2] and in [4]. Moreover, the Potency result in [3], in assay [5] and in assay [6] was “inactive” throughout.

Take `O=P(O)(O)OP(=O)(O)O`: the outcome in assay [1], in assay [2], in assay [8] and in [4] was inactive. In addition, the Potency entry in assay [3], in assay [5] and in assay [6] was “inactive” in each case.

For `Cc1cccc(OCC(O)CNC(C)(C)C)c1C` (centres undefined), the result in assay [1], in assay [2] and in assay [4] was inactive. Besides, the Potency entry in assay [10], in assay [3], in [5] and in [6] was “inactive” each time.

`CC(=O)NCc1c(I)c(NC(C)=O)c(I)c(C(=O)O)c1I`: the Potency entry in assay [9], in assay [10], in assay [7], in [5] and in assay [6] was “inactive” throughout. The outcome in assay [2], in assay [8] and in [4] was inactive.

Regarding `CCCN1C[C@H](CSC)C[C@@H]2c3cccc4[nH]cc(c34)C[C@H]21`, the call in assay [1], in assay [2], in [8] and in assay [4] was inactive. Moreover, the Potency entry in [7], in [5] and in assay [6] was “inactive” throughout.

`COc1ccc(C2CNC(=O)C2)cc1OC1CCCC1` (centres undefined): the compound was classed as inactive in assay [1], in assay [2], in [8] and in assay [4]. In addition, the Potency result in assay [3] and in assay [5] was “inactive” each time.

As to `NNc1nnc(NN)c2ccccc12`, the result in assay [1], in assay [2], in [8] and in assay [4] was inactive. The Potency result in assay [7], in assay [3], in [5] and in [6] was “inactive” in each case.

`CC(=C(CCOC(=O)C(C)C)SSC(CCOC(=O)C(C)C)=C(C)N(C=O)Cc1cnc(C)nc1N)N(C=O)Cc1cnc(C)nc1N`: the Potency result in [9], in [7], in assay [3] and in assay [5] was “inactive” in each case. For the same compound, the result in [2], in assay [8] and in assay [4] was inactive.

As for `Cc1cccc2nccnc12`, the outcome in assay [1], in assay [2] and in assay [4] was inactive. Further, the Potency entry in assay [7], in assay [3], in assay [5] and in assay [6] was “inactive” throughout.

Take `CCCCOCCOC(=O)COc1nc(Cl)c(Cl)cc1Cl`: the result in [1], in assay [2] and in [4] was inactive. Also, the Potency result in [7] and in assay [5] was “inactive” throughout.

With `CCC(C=O)CC`, the outcome in assay [1], in [2] and in assay [4] was inactive. In addition, the Potency result in [3] and in assay [6] was “inactive” throughout.

In the case of `C[Si](C)(C)C`, the compound was called inactive in assay [1], in assay [2] and in assay [4]. Besides, the Potency entry in [3], in assay [5] and in [6] was “inactive” throughout.

In the case of `O=C1c2cccc3c2[C@H](CCC3)CN1[C@@H]1CN2CCC1CC2`, the result in assay [1], in assay [2], in assay [8] and in assay [4] was inactive. Besides, the Potency result in [7] and in assay [6] was “inactive” in each case.

Turning to `CN(C)CCOCCO`, the outcome in [1], in assay [2] and in assay [4] was inactive. Further, the Potency entry in [7], in assay [3], in [5] and in assay [6] was “inactive” throughout.

For the compound `CCOc1cc([N+](=O)[O-])c(OCC)cc1N1CCOCC1`, the compound was called inactive in [1], in [2] and in assay [4]. Besides, the Potency result in [7], in assay [3], in assay [5] and in [6] was “inactive” in each case.

`COc1ccc2c(c1OC)C(=O)O[C@@H]2[C@H]1c2c(cc3c(c2OC)OCO3)CCN1C`: the compound was classed as inactive in assay [1], in assay [2], in assay [8] and in [4]. Moreover, the Potency in assay [5] was 2110 nM (active); in [6] it was 3350 nM (active).

`CC(=O)Nc1ccc(S(=O)(=O)Nc2ccc([N+](=O)[O-])cc2)cc1`: the call in assay [1], in [2], in assay [8] and in [4] was inactive. Moreover, the Potency entry in assay [7] is “inactive”.
